Tb PYK inh – T. brucei pyruvate kinase inhibition. 410,000 compounds, 0.12% hits. Potency, µM (titrated, usually from 76.8 µM), without a hit: top-dose activity, negative = inhibition, most hits filed as inhibitors. TbPYK enzyme, Kinase-Glo Plus ATP luminescence, 45 min; also: % is scaled to controls: 0 for no effect and ±100 for the full control effect; nearly all actives have a fitted effect of over 50% in size
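Glycolytic pyruvate kinase of T. brucei was incubated with substrate, test compound and 130 uM ADP for 45 minutes at room temperature. Luminescent Kinase-Glo Plus signal was measured after 10 minutes.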
LmPK inh – LmPK (Leishmania mexicana) enzyme inhibition. Q27686. purified LmPK, Kinase-Glo ATP luminescence, 1 h. Potency, µM (series often up to 57.5 µM), without a hit: at the top dose activity change, negative = inhibition, hits mostly inhibitors. 290,000 compounds, 0.37% hits; also: % is scaled to controls: 0 for no effect and ±100 for the full control effect
Target sequence (Q27686 whole entry, looked up): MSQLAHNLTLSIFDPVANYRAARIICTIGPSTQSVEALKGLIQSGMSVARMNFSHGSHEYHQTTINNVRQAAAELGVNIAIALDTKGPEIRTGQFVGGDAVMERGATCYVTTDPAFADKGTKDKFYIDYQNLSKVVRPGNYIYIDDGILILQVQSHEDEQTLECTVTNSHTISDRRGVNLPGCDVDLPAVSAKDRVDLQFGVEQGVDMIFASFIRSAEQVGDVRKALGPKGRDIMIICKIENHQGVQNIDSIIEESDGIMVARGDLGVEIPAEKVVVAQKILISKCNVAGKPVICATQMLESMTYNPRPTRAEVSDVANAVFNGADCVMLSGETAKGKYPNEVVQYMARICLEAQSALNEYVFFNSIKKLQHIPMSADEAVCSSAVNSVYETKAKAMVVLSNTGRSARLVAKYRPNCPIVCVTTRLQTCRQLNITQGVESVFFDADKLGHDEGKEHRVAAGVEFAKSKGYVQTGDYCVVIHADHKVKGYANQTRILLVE
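qHTS format; LmPK 0.1 nM; substrates PEP 0.5 mM and ADP 0.1 mM. One-hour room-temperature incubation, then coupled luciferase luminescence; 0.5 nM enzyme wells mark activation.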
SARS PLP yeast – SARS-CoV PLP inhibition in yeast; S. cerevisiae expressing SARS-CoV PLpro, growth rescue; Potency, µM (titrated, usually from 32.9 µM), inactives show top-dose activity, positive = growth rescue, hits mostly activators; 330,000 compounds, 0.19% hits; AID 485353; calls by dose curve; also: 0% is about no effect; nearly all actives have a fitted effect of over 55% in size
RE007 growth inh – less growth of the S. pombe RE007 Vpr strain; AID 651644; Potency, µM (titrated, usually from 92.2 µM), inactives show at the top dose activity change, negative = less growth, usual class: inhibitors; 360,000 compounds, 0.21% hits; S. pombe RE007 Vpr strain, BacTiter-Glo ATP luminescence, 24 h; active = well fitted falling curve with a large enough effect; inconclusive = small, poorly fitted or top-dose-only effect; inactive = no such curve, though single readings can be large or run the other way; also: % is scaled to controls: 0 for no effect and ±100 for the full control effect; nearly all actives have a fitted effect of over 50% in size
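Fission yeast strain RE007, carrying one chromosomally integrated HIV-1 vpr copy, was seeded at OD 0.01 in PMG+AL medium with 23 nL pinned compound. After 24 h at 30 °C and 99% humidity, viability was read by BacTiter-Glo luminescence.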
Sm TGR inh – S. mansoni TGR enzyme inhibition. 360,000 compounds, 3% hits. purified TGR, DTNB reduction, TNB absorbance 405 nm. Potency, µM (series often up to 114 µM), for inactives: top-dose activity change, negative = inhibition, most hits filed as inhibitors. Q962Y6; also: % is scaled to controls: 0 for no effect and ±100 for the full control effect; nearly all actives have a fitted effect of over 60% in size
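Kinetic colorimetric format: TGR-catalysed, NADPH-driven DTNB reduction monitored via TNB absorbance. Enzyme dispensed at 20 nM; compound exposure 15 min at room temperature before reaction start.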
NS1 inh – inhibitors of influenza NS1 protein function | AID 2326 | 270,000 compounds, 0.4% hits | Potency, µM (titrated, usually from 46.1 µM), for inactives: at the top dose activity, positive = more growth; calls by dose curve; also: actives are rising curves; nearly all actives have a fitted effect of over 50% in size
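Read-out: OD600 growth recovery of NS1-expressing budding yeast. Cells grown overnight at 30C in -URA glucose medium, washed, resuspended and diluted 1:100 in 2% galactose assay medium, pH 6.0. Same strain lacking NS1 served as positive control.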
* = called active by the depositor; ? = inconclusive; · = no result given; [ ] = another dose, or the depositor's remark. Compounds with a hit are over-represented: about 3.3% of the library has one in this group of screens. Unless noted, calls follow the shape of the dose curve; as a rule, active = well fitted curve in the direction sought with a large enough effect; inconclusive = small, poorly fitted or top-dose-only effect, or another doubt; inactive = no such curve, though single readings can be large; an effect the other way counts as inactive or inconclusive. Potency is read from the fitted curve at half-maximal effect.

SMILES	Tb PYK inh	LmPK inh	SARS PLP yeast	RE007 growth inh	Sm TGR inh	NS1 inh
Cc1cc(N2CCOCC2)ccc1/C=C1\C(=O)NC(=O)N(c2ccccc2)C1=O	?	-5%	-2%	-10%	?	7%
CCc1ccc2oc(-c3cc(NC(=O)C(C)C)cc(C)c3O)nc2c1	0%	·	·	·	-7%	·
Cc1ccc(C)n1-c1ccc(N2CCOCC2)c([N+](=O)[O-])c1	-7%	-4%	0%	1%	35µM*	?
CCCc1nc2ccccc2c(=O)n1/N=C/c1ccccc1O	4%	4%	19%	1%	5%	-53%
CCC(Sc1nnc2c3ccccc3n(CC)c2n1)C(=O)Nc1ccc(NC(C)=O)cc1 (stereo not drawn)	1%	·	·	·	-1%	·
Cc1cc(C)c(C(=O)O)c(Cl)n1	1%	4%	1%	5%	40µM*	·
CCN(CC(=O)Nc1cc(Cl)ccc1C)C(=O)COc1ccccc1F	2%	3%	0%	-3%	-10%	·
COc1ccc(C(=O)Nc2ccc(CN3CCOCC3)cc2)cc1Br	-3%	2%	-1%	-14%	?	10%
CC1CN(C(=O)c2ccc(COc3ccc4ccccc4c3)o2)CC(C)O1 (stereo not drawn)	0%	2%	0%	-11%	32µM*	-6%
Cn1c(NCc2ccccc2)nc2cc(-c3ccccc3)sc2c1=O	0%	·	·	4%	·	·
CC(=O)Nc1ccc(N(C(=O)c2cnccn2)C(C(=O)NC2CCCCC2)c2ccc(O)cc2)cc1 (stereo not drawn)	-3%	4%	0%	-2%	16µM*	-14%
C/C(CC(=O)N(C(C)C)C(C)C)=N\NC(=O)COc1ccc(Cl)cc1Cl	-13%	9%	2%	-18%	-3%	·
Cc1cccc(CCn2c(=O)c3ccccc3n(Cc3cccc(F)c3)c2=O)c1	1%	·	·	·	9%	·
N#C[C@@H](N=Nc1ccccc1C(=O)O)C(N)=O	·	·	·	·	·	0%
CC[C@@H]1OC(=O)C[C@H](O)[C@@H](C)[C@@H](O[C@H]2O[C@@H](C)[C@H](O[C@@H]3C[C@](C)(O)[C@H](O)[C@@H](C)O3)[C@@H](N(C)C)[C@@H]2O)[C@@H](C=O)C[C@@H](C)C(=O)/C=C/C(C)=C[C@@H]1CO[C@H]1O[C@@H](C)[C@H](O)[C@H](OC)[C@@H]1OC	3%	·	·	·	·	·
COc1ccc(CN2CCN(C(=O)CC(C)C)CC2)c2ccccc12	10%	3%	-4%	29%	0%	-20%
COC(=O)c1ccc(CCc2cc(O)c(Br)cc2O)cc1	?	·	·	11µM*	·	·
COc1ccc(C(=O)O/N=C2\C(=O)N(C)c3ccccc32)cc1	-1%	·	·	?	·	·
CC(=O)c1ccc(-c2nc3ccccc3n2C)o1	-24%	16µM*	-9%	-15%	40µM*	-18%
NNC(=O)c1nn(-c2ccccc2)cc1O	·	-13%	10µM*	·	16%	6%
COc1cc(/C=N/NC(=O)c2nonc2C)ccc1O	-5%	14µM*	-1%	0%	-7%	6%
Cc1ccc(CNC(=O)[C@H](C)[C@H]2C[C@]2(C)[C@H](NC(=O)OCc2ccccc2)c2ccccc2)o1	-7%	7%	-8%	7%	32µM*	27%
CCCC(=O)Nc1ccc(Cl)c(NC(=O)c2cccc(OC)c2)c1	-4%	5%	-1%	-15%	8.9µM*	·
O=C(NC(=S)Nc1ccccc1Br)c1ccco1	-5%	-4%	0%	-3%	35µM*	-26%
O=C1NCCCC2c3c(cc(Br)c(O)c3Br)OC12N1CCOCC1 (stereo not drawn)	-5%	-3%	6%	-27%	40µM*	6%
CN(CCCS(=O)(=O)[O-])c1ccc(/C=C/c2ccc3ccccc3[n+]2C)cc1	-11%	-5%	-1%	-24%	0%	-1%
N=C(N)c1ccc(-c2ccc(-c3ccc(C(=N)N)cc3)o2)cc1	·	·	·	·	·	-37%
CCOC(=O)c1cc2c(=O)n3ccccc3nc2n(Cc2ccco2)c1=NC(=O)c1ccccc1OCC	3%	12%[11.5 µM]	0%	2%	?	·
Cc1nc2sc(C(c3ccco3)N3CC(C)OC(C)C3)c(O)n2n1 (stereo not drawn)	-16%	2%	8%	0%	45µM*	16%
C=CCNC(=S)Nc1ccc(C)cc1[N+](=O)[O-]	2%	-4%	-2%	-5%	40µM*	2%

Screening results deposited in PubChem by National Center for Advancing Translational Sciences (NCATS).
